# Laboratory results as given in PubChem BioAssay (NCATS).
# Records with an inconclusive call do not appear. The source made the active and inactive calls. Unless noted, calls come from the whole dose curve; as a rule, active = well fitted curve in the direction sought with a large enough effect; inconclusive = small, poorly fitted or top-dose-only effect, or another doubt; inactive = no such curve, though single readings can be large; an effect the other way counts as inactive or inconclusive.
# Assays:
# [1] = target: Guanidinoacetate N-methyltransferase (Homo sapiens) (UniProt Q14353); assay: Confirmatory Screen for Target Class Profiling of Small Molecule Inhibitors of Methyltransferases (AID 1745852; calls by dose curve; note: potency is the fitted concentration of half-maximal effect; for activity change, negative = inhibition: % is set by controls: 0 for no effect and ±100 for the full control effect); settings: MTase-Glo luminescence, SAH detection, recombinant enzyme; activity change, negative = inhibition: at 57.3 µM (top of the series) unless noted
# [2] = target: Nicotinamide N-methyltransferase (Homo sapiens) (UniProt P40261); assay: as above; settings: MTase-Glo luminescence, SAH detection, recombinant enzyme; measured here: NNMT max response; stronger effect = lower value
# [3] = target: Phenylethanolamine N-methyltransferase (Homo sapiens) (UniProt P11086); assay: as above; settings: MTase-Glo luminescence, SAH detection, recombinant enzyme; measured here: PNMT max response; stronger effect = lower value
# [4] = NCATS anti-infectives library activity on the primary C. elegans qHTS viability assay (AID 1745855; calls by dose curve; note: potency is the fitted concentration of half-maximal effect); settings: C. elegans worm area imaging, day 7; series mostly up to 41.8 µM
# Method in brief: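 Titration-based screen in worms: eggs hatched overnight in M9, L1 larvae fed TOP10 capsules in S medium with compound, incubated 21 °C for 7 days; fluorescent objects gated by size and intensity at days 0, 3 and 7.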
# [5] = NCATS anti-infectives library activity on HEK293 viability as a counter-qHTS vs the C. elegans viability qHTS (AID 1745854); settings: HEK293 viability counter-screen; series mostly up to 41.8 µM;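 note: HEK293 cells exposed to compounds for 24 hr before the viability read; % is set by controls: 0 for no effect and ±100 for the full control effect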
# Method in brief: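 Compound titrations (final up to 41.7 uM) were incubated with HEK293 cells for 24 hr at 37C under 5% CO2. Viable cells were quantified with CellTiter-Glo after 10 min at ambient temperature.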
# [6] = Viability counterscreen for antagonist of constitutive androstane receptor (CAR) against the NCATS DSHEA and TCM libraries (AID 1794837); settings: CAR reporter cell line viability counterscreen, qHTS; series mostly up to 40 µM;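 note: compound exposure lasted 24 h before viability reading; 0% is about no effect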
# Method in brief: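 Counterscreen performed in a 1536-well qHTS format using HepG2-CYP2B6-hCAR cells; samples titrated in the presence of 48 uM CITCO, with viability measured fluorometrically (405/540 nm) after 24 h.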
# [7] = Viability counterscreen for agonist of constitutive androstane receptor (CAR) against the NCATS DSHEA and TCM libraries (AID 1794838); settings: HepG2 cell viability counterscreen, CAR agonist assay, co-treated with 0.75 µM CAR antagonist; series mostly up to 40 µM;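 note: cells exposed to compound for 24 h; 0% is about no effect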
# Method in brief: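 Multiplexed counterscreen: after 24 h compound exposure with 0.75 uM PK11195, HepG2-CYP2B6-hCAR viability was quantified fluorimetrically (CellTiter-Fluor, 405/540 nm) prior to the ONE-Glo luciferase read.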
# [8] = target: Nuclear receptor subfamily 1 group I member 3 (Homo sapiens) (UniProt Q14994); assay: Primary qHTS for agonist of constitutive androstane receptor (CAR) against the NCATS DSHEA and TCM libraries (AID 1794839); settings: CAR agonist reporter cells, qHTS luminescence, CAR antagonist co-added at 0.75 µM; series mostly up to 40 µM; note: potency is the fitted concentration of half-maximal effect
# Method in brief: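 Concentration–response screen in HepG2-CYP2B6-hCAR cells under 0.75 µM PK11195; 24 h exposure; luminescent reporter signal with multiplexed fluorescent viability.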
# [9] = HepG2 viability counterscreen (readout 2: ATP content) against the NCATS DSHEA and TCM libraries (AID 1794840); settings: ATP content luminescence; series mostly up to 27.3 µM;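 note: HepG2 cells exposed to substances for about 24 h; 0% is about no effect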
# Method in brief: (§1)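 After HepG2 cells attach for ~4 h, substances are added and incubated ~24 h at 37C, 5% CO2. GF-AFC fluorescence then CellTiter-Glo luminescence give protease and ATP readouts.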
# [10] = HepG2 viability counterscreen (readout 1: protease activity) against the NCATS DSHEA and TCM libraries (AID 1794841); settings: qHTS concentration series; series mostly up to 27.3 µM;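 note: cells exposed to compounds for about 24 h before the protease read; 0% is about no effect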
# Method in brief: as §1
# Sequence of Phenylethanolamine N-methyltransferase (Homo sapiens) (P11086 whole entry, looked up): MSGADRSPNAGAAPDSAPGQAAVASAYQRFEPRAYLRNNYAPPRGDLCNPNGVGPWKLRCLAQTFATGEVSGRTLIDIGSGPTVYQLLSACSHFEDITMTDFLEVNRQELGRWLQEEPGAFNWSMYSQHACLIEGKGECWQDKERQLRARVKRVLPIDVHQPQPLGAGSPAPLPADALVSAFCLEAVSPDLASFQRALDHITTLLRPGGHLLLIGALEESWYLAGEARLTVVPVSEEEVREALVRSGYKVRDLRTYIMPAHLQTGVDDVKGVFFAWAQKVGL
# Sequence of Nicotinamide N-methyltransferase (Homo sapiens) (P40261 whole entry, looked up): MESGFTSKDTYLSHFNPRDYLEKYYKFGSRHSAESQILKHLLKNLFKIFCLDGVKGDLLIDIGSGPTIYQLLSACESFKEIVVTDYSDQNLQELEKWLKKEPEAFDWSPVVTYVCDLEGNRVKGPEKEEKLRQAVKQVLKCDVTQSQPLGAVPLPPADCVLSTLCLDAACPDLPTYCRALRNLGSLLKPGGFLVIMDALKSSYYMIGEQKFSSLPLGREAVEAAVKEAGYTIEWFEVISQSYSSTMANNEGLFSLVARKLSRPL
# Sequence of Nuclear receptor subfamily 1 group I member 3 (Homo sapiens) (Q14994 whole entry, looked up): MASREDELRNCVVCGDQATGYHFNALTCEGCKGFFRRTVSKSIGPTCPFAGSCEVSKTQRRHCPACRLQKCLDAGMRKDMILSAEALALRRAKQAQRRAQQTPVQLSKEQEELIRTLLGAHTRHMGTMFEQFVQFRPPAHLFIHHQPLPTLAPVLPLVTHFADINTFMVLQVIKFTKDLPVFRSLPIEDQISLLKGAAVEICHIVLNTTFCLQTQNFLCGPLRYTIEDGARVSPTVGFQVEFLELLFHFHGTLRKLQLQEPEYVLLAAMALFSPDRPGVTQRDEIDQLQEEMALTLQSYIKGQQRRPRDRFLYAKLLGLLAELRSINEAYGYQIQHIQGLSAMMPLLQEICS
smiles,measurement,setting,value
O=C(Nc1ccccc1-c1cn2c(CN3CCNCC3)csc2n1)c1cnc2ccccc2n1,Potency,[1],15.3 µM (active)
same,activity,[2],-43.9%
same,activity,[3],-31.7%
CC[C@]1(O)C[C@@H]2CN(CCc3c([nH]c4ccccc34)[C@@](C(=O)OC)(c3cc4c(cc3OC)N(C)[C@H]3[C@@](O)(C(=O)OC)[C@H](OC(C)=O)[C@]5(CC)C=CCN6CC[C@]43[C@@H]65)C2)C1,"activity change, negative = inhibition",[1],10.8%
same,activity,[2],-2.58%
same,activity,[3],4.57%
COc1ccc(-c2nc(N3CCOCC3)c3sc(CN(C)c4ncc(C(=O)NO)cn4)cc3n2)cn1,Potency,[4],14.5 µM (active)
CC#CCn1c(N2CCC[C@@H](N)C2)nc2c1c(=O)n(Cc1nc(C)c3ccccc3n1)c(=O)n2C,outcome,[5],inactive
O=C(O)c1ccc(-c2c[nH]c3ncc(-c4ccccc4)cc23)cc1C1CCCC1,outcome,[5],inactive
CCc1ccc(C=C2SC(=S)NC2=O)cc1,"activity change, negative = inhibition",[1],-3.11%
same,activity,[2],-15.7%
same,activity,[3],-1.21%
CC1(C)CCC(CN2CCN(c3ccc(C(=O)NS(=O)(=O)c4ccc(NCC5CCOCC5)c([N+](=O)[O-])c4)c(Oc4cnc5[nH]ccc5c4)c3)CC2)=C(c2ccc(Cl)cc2)C1,"activity change, negative = inhibition",[1],1.26% [at 29.8 µM]
same,activity,[2],-11.4%
same,activity,[3],-21.8%
COc1cc(O)c2c(c1)C(=O)c1cc(C)cc(O)c1C2=O,outcome,[6],inactive
same,outcome,[7],inactive
same,Potency,[8],inactive
same,outcome,[9],inactive
same,outcome,[10],inactive
CCS(=O)(=O)N1CC(CC#N)(n2cc(-c3ncnc4[nH]ccc34)cn2)C1,outcome,[5],inactive
CC1CCC(C(=O)N(c2cc(C#CC(C)(C)C)sc2C(=O)O)C2CCC(O)CC2)CC1 (stereo not given),outcome,[5],inactive
same,Potency,[4],inactive
NC(=O)[C@@H](CCC(F)(F)F)N(Cc1ccc(-c2ncon2)cc1F)S(=O)(=O)c1ccc(Cl)cc1,outcome,[5],inactive
same,Potency,[4],inactive
C[C@H](NC(=O)C(=O)Nc1ccccc1C(C)(C)C)C(=O)N[C@@H](CC(=O)O)C(=O)COc1c(F)c(F)cc(F)c1F,"activity change, negative = cytotoxicity",[5],-18.7% [at 8.35 µM] (inactive)
O=c1cc(-c2ccc(O)cc2)oc2cc(O)cc(O)c12,outcome,[6],inactive
same,outcome,[7],inactive
same,outcome,[9],inactive
same,outcome,[10],inactive
O=C(O)CCC1CCC(c2cc(F)ccc2F)(S(=O)(=O)c2ccc(Cl)cc2)CC1 (stereo not given),outcome,[5],inactive
NC(=O)c1cnc(-c2ccc(C3(N)CCC3)cc2)c(-c2ccccc2)c1,"activity change, negative = inhibition",[1],0.723%
same,activity,[2],-51.4%
same,activity,[3],-17.2%
Cn1c(N2CCCCS2(=O)=O)nc(C(=O)NCc2ccc(F)cc2)c(O)c1=O,outcome,[5],inactive
CC(C)=CC[C@@H](O)C1=CC(=O)c2c(O)ccc(O)c2C1=O,Potency,[4],16.3 µM (active)
CN1CCN(CCOc2cc(OC3CCOCC3)c3c(Nc4c(Cl)ccc5c4OCO5)ncnc3c2)CC1,"activity change, negative = inhibition",[1],-0.0396%
same,activity,[2],-34.6%
same,activity,[3],-10.6%
same,outcome,[5],inactive
CC1(C)CCC2=C(O1)c1ccccc1C(=O)C2=O,Potency,[1],9.68 µM (active)
same,activity,[2],-22.7%
same,activity,[3],-16.1%
COc1cc(N2CCC(N3CCN(C)CC3)CC2)ccc1Nc1ncc(Cl)c(Nc2ccccc2S(=O)(=O)C(C)C)n1,Potency,[1],27.1 µM (active)
same,activity,[2],-19%
same,activity,[3],-27.6%
O=C1NC(=O)C(c2ccccc2)(c2ccccc2)N1,outcome,[5],inactive
CC(=O)N[C@@H](CS)C(=O)O,outcome,[5],inactive
CC(=O)CCCCn1c(=O)c2c(ncn2C)n(C)c1=O,outcome,[5],inactive
COc1ccc2c(Oc3ccc(NC(=O)c4c(C)n(CC(C)(C)O)n(-c5ccccc5)c4=O)cc3F)ccnc2c1,"activity change, negative = inhibition",[1],-3.46%
same,activity,[2],-7.85%
same,activity,[3],-1.86%
COc1cccc2c1CCCC2CCCN1CCN(C2CCCCC2)CC1 (stereo not given),Potency,[4],inactive
COc1ccc(Cc2nccc3cc(OC)c(OC)cc23)cc1OC,"activity change, negative = inhibition",[1],-7.19%
same,activity,[2],-16.1%
same,activity,[3],-24.2%
CCCCCN(C)CCC(O)(P(=O)(O)O)P(=O)(O)O,"activity change, negative = cytotoxicity",[5],-3.04% [at 3.71 µM] (inactive)
COc1ccc(-c2coc3cc(O)ccc3c2=O)cc1,outcome,[9],inactive
same,outcome,[10],inactive
O=c1c(-c2ccc(O)cc2)coc2cc(O[C@@H]3O[C@H](CO)[C@H](O)[C@H](O)[C@H]3O)ccc12,outcome,[6],inactive
same,outcome,[7],inactive
same,Potency,[8],10 µM (active)
same,outcome,[9],inactive
same,outcome,[10],inactive
C=CCc1ccc(O)c(-c2ccc(O)c(CC=C)c2)c1,outcome,[5],inactive
Cc1cccc(Nc2nc(-c3ccncc3)cs2)c1,Potency,[1],13.6 µM (active)
same,activity,[2],-73.8%
same,activity,[3],-88.3%
COc1cc2ncnc(Nc3ccc(F)c(Cl)c3)c2cc1OCCCN1CCOCC1,Potency,[1],24.1 µM (active)
same,activity,[2],-60.5%
same,activity,[3],-74.4%
O=C(Nc1c(Cl)cncc1Cl)c1ccc(OC(F)F)c(OCC2CC2)c1,outcome,[5],inactive
CC(=O)N(C)C1(c2ccccc2)CCN(CCC[C@]2(c3ccc(Cl)c(Cl)c3)CCCN(C(=O)c3ccccc3)C2)CC1,"activity change, negative = inhibition",[1],0%
same,activity,[2],-62.2%
same,activity,[3],-6.52%
